{"source": "ChEMBL document CHEMBL3433997", "about": "“St. Jude Leishmania screening dataset” (2016)", "assay_type_in_all_cases": "functional", "key": {"[1]": {"molecular_target": "Solute carrier family 2, facilitated glucose transporter member 1 (Homo sapiens) (UniProt P11166)", "sequence (P11166 whole entry)": "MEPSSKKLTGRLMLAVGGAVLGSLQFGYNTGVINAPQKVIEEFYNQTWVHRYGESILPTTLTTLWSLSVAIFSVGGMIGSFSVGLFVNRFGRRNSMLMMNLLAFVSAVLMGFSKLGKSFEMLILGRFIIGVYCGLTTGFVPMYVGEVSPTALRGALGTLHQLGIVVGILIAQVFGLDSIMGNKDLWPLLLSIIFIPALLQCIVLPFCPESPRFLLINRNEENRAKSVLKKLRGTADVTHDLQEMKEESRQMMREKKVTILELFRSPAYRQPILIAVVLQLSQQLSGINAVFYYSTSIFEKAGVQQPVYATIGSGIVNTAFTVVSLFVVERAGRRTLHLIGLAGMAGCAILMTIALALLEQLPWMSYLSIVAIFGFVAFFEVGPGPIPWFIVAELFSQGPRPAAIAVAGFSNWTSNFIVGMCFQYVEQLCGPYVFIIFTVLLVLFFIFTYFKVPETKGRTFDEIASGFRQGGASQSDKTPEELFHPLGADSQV", "test": "ST_JUDE_LEISH: Cytotoxicity at 2uM final concentration against transgenic Leishmania Mexicana promastigotes LmGLUT1 that are glucose transport deficient and complemented with the human glucose transporter GLUT1. Activity is measured by DNA content using SYBR green in vitro"}, "[2]": {"molecular_target": "Hexose transporter 1 (Plasmodium falciparum) (UniProt O97467)", "test": "ST_JUDE_LEISH: Cytotoxicity at 2uM final concentration against transgenic Leishmania Mexicana promastigotes LmPfHT that are glucose transport deficient and complemented with the Plasmodium falciparum hexose transporter. Activity is measured by DNA content using SYBR green in vitro"}, "[3]": {"molecular_target": "Glucose transporter (Leishmania mexicana) (UniProt O61059)", "test": "ST_JUDE_LEISH: Cytotoxicity at 2uM final concentration against transgenic Leishmania Mexicana promastigotes LmGT2 that are glucose transport deficient and complemented with the L. Mexicana glucose transporter 2. Activity is measured by DNA content using SYBR green in vitro"}}, "data": [{"smiles": "CN1CC=C(c2c[nH]c3ccc(Sc4ccccc4)cc23)CC1", "values": [{"measurement": "inhibition", "setting": "[1]", "value": 1.74, "unit": "%"}, {"measurement": "inhibition", "setting": "[2]", "value": 2.9, "unit": "%"}, {"measurement": "inhibition", "setting": "[3]", "value": 3.42, "unit": "%"}]}, {"smiles": "CC(=O)N(Cc1ccccc1-c1cccc(CNCCc2ccccc2)c1)C1CCN(Cc2ccccc2)CC1", "values": [{"measurement": "inhibition", "setting": "[1]", "value": 8.96, "unit": "%"}, {"measurement": "inhibition", "setting": "[2]", "value": 7.85, "unit": "%"}, {"measurement": "inhibition", "setting": "[3]", "value": 7.27, "unit": "%"}]}, {"smiles": "Fc1ccc(N(c2nc(-c3cc(F)cc(C(F)(F)F)c3)cs2)C2CCNCC2)cc1", "values": [{"measurement": "inhibition", "setting": "[1]", "value": -1.03, "unit": "%"}, {"measurement": "inhibition", "setting": "[2]", "value": -0.75, "unit": "%"}, {"measurement": "inhibition", "setting": "[3]", "value": -1.46, "unit": "%"}]}, {"smiles": "CC[C@H]1CN2CC[C@H]1C[C@H]2[C@H](O)c1cc(-c2ccccc2C(F)(F)F)nc2ccc(OC)cc12", "values": [{"measurement": "inhibition", "setting": "[1]", "value": 0.61, "unit": "%"}, {"measurement": "inhibition", "setting": "[2]", "value": 1.6, "unit": "%"}, {"measurement": "inhibition", "setting": "[3]", "value": -1.22, "unit": "%"}]}, {"smiles": "COc1ccc(CC(C)NCC(O)c2cccc(C(F)(F)F)c2)cc1", "note": "(centres undefined)", "values": [{"measurement": "inhibition", "setting": "[1]", "value": 9.76, "unit": "%"}, {"measurement": "inhibition", "setting": "[2]", "value": 8.74, "unit": "%"}, {"measurement": "inhibition", "setting": "[3]", "value": 8.93, "unit": "%"}]}, {"smiles": "O=C(NC1CCN(CC2(c3ccc(Cl)cc3)CCC2)CC1)c1cc[nH]n1", "values": [{"measurement": "inhibition", "setting": "[1]", "value": 1.71, "unit": "%"}, {"measurement": "inhibition", "setting": "[2]", "value": -0.69, "unit": "%"}, {"measurement": "inhibition", "setting": "[3]", "value": -1.02, "unit": "%"}]}, {"smiles": "N#Cc1c(Cl)cccc1Oc1ccc(S(=O)(=O)N2CCC(CN3CCC(c4c[nH]c5ccccc45)CC3)CC2)cc1", "values": [{"measurement": "inhibition", "setting": "[1]", "value": 1.64, "unit": "%"}, {"measurement": "inhibition", "setting": "[2]", "value": -0.14, "unit": "%"}, {"measurement": "inhibition", "setting": "[3]", "value": -0.73, "unit": "%"}]}, {"smiles": "COc1ccccc1CC(C)NCC(O)c1cccc(Cl)c1", "note": "(centres undefined)", "values": [{"measurement": "inhibition", "setting": "[1]", "value": -0.34, "unit": "%"}, {"measurement": "inhibition", "setting": "[2]", "value": 4.23, "unit": "%"}, {"measurement": "inhibition", "setting": "[3]", "value": 1.87, "unit": "%"}]}, {"smiles": "O=c1n[n+](C2CCCCC2)[n-]o1", "values": [{"measurement": "inhibition", "setting": "[1]", "value": -0.73, "unit": "%"}, {"measurement": "inhibition", "setting": "[2]", "value": -0.13, "unit": "%"}, {"measurement": "inhibition", "setting": "[3]", "value": -0.34, "unit": "%"}]}, {"smiles": "CC(C)CNCc1ccc(-c2cccc(CN(C(=O)CCC3CCCC3)C3CCN(Cc4ccccc4)CC3)c2)cc1", "values": [{"measurement": "inhibition", "setting": "[1]", "value": 16.4, "unit": "%"}, {"measurement": "inhibition", "setting": "[2]", "value": 12.3, "unit": "%"}, {"measurement": "inhibition", "setting": "[3]", "value": 10.7, "unit": "%"}]}, {"smiles": "COCCNCc1cccc(-c2ccc(CN(C(=O)Nc3ccccc3)C3CCN(Cc4ccccc4)CC3)cc2)c1", "values": [{"measurement": "inhibition", "setting": "[1]", "value": 2.81, "unit": "%"}, {"measurement": "inhibition", "setting": "[2]", "value": 0.8, "unit": "%"}, {"measurement": "inhibition", "setting": "[3]", "value": 2.73, "unit": "%"}]}, {"smiles": "CCCN(CC(=O)NCCc1ccccc1)c1ccc(C#N)c2ccccc12", "values": [{"measurement": "inhibition", "setting": "[1]", "value": 2.23, "unit": "%"}, {"measurement": "inhibition", "setting": "[2]", "value": 1.5, "unit": "%"}, {"measurement": "inhibition", "setting": "[3]", "value": 1.66, "unit": "%"}]}, {"smiles": "O=C(C=Cc1ccc(Br)cc1)NC1CCC(CN2CCC(c3c[nH]c4ccccc34)CC2)CC1", "note": "(centres undefined)", "values": [{"measurement": "inhibition", "setting": "[1]", "value": 2.45, "unit": "%"}, {"measurement": "inhibition", "setting": "[2]", "value": 2.86, "unit": "%"}, {"measurement": "inhibition", "setting": "[3]", "value": 4.98, "unit": "%"}]}, {"smiles": "CC[C@H]1CN2CC[C@H]1C[C@H]2[C@H](O)c1cc(N2CCCC(C(=O)N(CC)CC)C2)nc2ccc(OC)cc12", "note": "(some centres undefined)", "values": [{"measurement": "inhibition", "setting": "[1]", "value": 1.75, "unit": "%"}, {"measurement": "inhibition", "setting": "[2]", "value": 2.21, "unit": "%"}, {"measurement": "inhibition", "setting": "[3]", "value": 0.33, "unit": "%"}]}, {"smiles": "CN1CC=C(c2c[nH]c3ccc(Oc4ccccc4)cc23)CC1", "values": [{"measurement": "inhibition", "setting": "[1]", "value": 0.93, "unit": "%"}, {"measurement": "inhibition", "setting": "[2]", "value": 6.03, "unit": "%"}, {"measurement": "inhibition", "setting": "[3]", "value": 3.03, "unit": "%"}]}, {"smiles": "Cc1ccc(C[C@@H](C)NC[C@H](O)c2cccc(C(F)(F)F)c2)cc1", "values": [{"measurement": "inhibition", "setting": "[1]", "value": 3.18, "unit": "%"}, {"measurement": "inhibition", "setting": "[2]", "value": 3.1, "unit": "%"}, {"measurement": "inhibition", "setting": "[3]", "value": 2.92, "unit": "%"}]}, {"smiles": "O=C(/C=C/c1cc(F)cc(C(F)(F)F)c1)N1CCC(CN2CCC(c3c[nH]c4ccccc34)CC2)CC1", "values": [{"measurement": "inhibition", "setting": "[1]", "value": 0.47, "unit": "%"}, {"measurement": "inhibition", "setting": "[2]", "value": 1.39, "unit": "%"}, {"measurement": "inhibition", "setting": "[3]", "value": 2.96, "unit": "%"}]}, {"smiles": "O=C(NCc1ccc(S(=O)(=O)N2CCC(CN3CCC(c4c[nH]c5ccccc45)CC3)CC2)s1)c1ccccc1", "values": [{"measurement": "inhibition", "setting": "[1]", "value": 3.85, "unit": "%"}, {"measurement": "inhibition", "setting": "[2]", "value": 3.63, "unit": "%"}, {"measurement": "inhibition", "setting": "[3]", "value": 3.02, "unit": "%"}]}]}
